# Only some compounds are listed: those with a hit (about 4.2% of all), similar ones and a draw of the others.
# V-ATPase pH: regulators of yeast V-ATPase proton pumping, primary screen, pHLuorin cytosolic pH fluorescence; S. cerevisiae; AID 504577, 2011; 350,000 tested, 0.37% active; response, % at 10 µM; in the data active = response mostly above about 7.3%, no sharp cut-off; inactive = mostly below about 5.4%; also: actives read high
# TIM10 inh: growth inhibitors of isogenic TIM10 control yeast, primary screen, counter-screen for tim10-1 yeast inhibitor project, luminescence, uHTS. AID 463195, 2010. inhibition, % at 10 µM. 330,000 tested, 1.4% active. S. cerevisiae TIM10 strain growth, BacTiter-Glo luminescence, 24 h;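 active = inhibition of 40% or more at the single tested concentration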;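 also: wild-type TIM10 isogenic control strain grown at permissive 25 °C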
# tim10-1 inh: growth inhibitors of tim10-1 mutant yeast, primary screen, luminescence, uHTS | S. cerevisiae tim10-1 ts strain growth, BacTiter-Glo, 24 h | inhibition, % at 20 µM | 330,000 tested, 2.2% active | AID 463190, 2010;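 active = inhibition of at least 40%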;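 also: mutant grown at 25 °C; 0% = DMSO wells with yeast and 100% = wells holding no yeast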
# tim23-1 inh: growth inhibitors of tim23-1 mutant yeast, primary screen, luminescence, uHTS | S. cerevisiae tim23-1 growth, BacTiter-Glo luminescence, 24 h | 330,000 tested, 1.3% active | inhibition, % at 20 µM;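 active = growth inhibition of the mutant yeast at or above 50%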;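 also: temperature-sensitive mutant grown at 25 °C; plate controls were DMSO-treated mutant yeast for no effect and medium wells lacking yeast for full effect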
# NALP1 yeast inh: NALP1 inflammasome inhibitors in reconstituted yeast, colorimetric, S. cerevisiae, triplicate retest; AID 2071, 2009; 280,000 tested, 0.61% active; S. cerevisiae NALP1/ASC/caspase-1 growth, X-gal OD620, 72 h; inhibition, % at 10 µM; in the data active = inhibition mostly above about 24%, no sharp cut-off; inactive = mostly below about 32%
# NLRP3 yeast inh: NALP3 inflammasome inhibitors in reconstituted yeast, primary screen, luminescence, uHTS | Yeast reconstituted NLRP3/ASC/caspase-1, beta-gal luminescence, 24 h | inhibition, % at 10 µM | 330,000 tested, 0.39% active;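 active = inhibition of 50% or more; inactive = inhibition below 50%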;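 also: plate controls were induced DMSO wells for no effect and uninduced yeast grown without galactose for full effect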
# VATPase regulator: yeast V-ATPase proton pumping modulators, confirmation, S. cerevisiae, pH-sensitive GFP, second cherry-pick. shares compounds with V-ATPase pH. S. cerevisiae pHLuorin cytosolic pH, V-ATPase proton transport. response, % at 10 µM. 980 tested, 2% active; in the data active = response above about 24%;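 also: plate controls were vehicle wells for no effect and positive control wells for full effect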
# The depositor's hits bear a star; . = no result given.
SMILES,V-ATPase pH,TIM10 inh,tim10-1 inh,tim23-1 inh,NALP1 yeast inh,NLRP3 yeast inh,VATPase regulator
COC(=O)c1sccc1NC(=S)Nc1ccccc1,0,6,8,22,24,6,.
COc1ccc(-n2c(SC(C)C(=O)N3CCOCC3)nc3ccccc3c2=O)cc1 (configuration not stated),-4,15,13,-1,15,21,.
CCOc1ccc2nc(N3CCC(C(=O)N4CCN(C(=O)c5ccco5)CC4)CC3)sc2c1,12*,24,20,7,14,21,4
CC1CCCCN1S(=O)(=O)c1coc(C(N)=O)c1 (configuration not stated),7.0*,6,28,15,4,12,3
CC(NC(=O)COC(=O)/C=C/c1cccc(C(F)(F)F)c1)c1ccccc1 (configuration not stated),21*,-11,19,9,24,-8,-3
Cc1ccc(S(=O)(=O)NCCC(=O)N2CCN(S(=O)(=O)c3cccc(F)c3)CC2)cc1C,9.1*,5,-14,-9,.,9,-5
O=C(COc1ccc2ccccc2c1)Nc1nc2ccccc2[nH]1,11*,-6,-6,-4,3,9,-4
O=C(N[C@@H](Cc1ccccc1)C(=O)NCCc1c[nH]c2ccccc12)c1ccco1,13*,-15,-2,2,9,24,-1
CC(C(=O)NCC1CCCCC1)N1CCc2ccccc2C1 (configuration not stated),4,1,12,17,0,4,.
CCOC(=O)N1CCC(NC(=O)C2CCN(c3nc(-c4ccc(OC)cc4)no3)CC2)CC1,-5,4,9,-19,8,9,.
CCN(CC(=O)NCc1cccs1)S(=O)(=O)c1cccc(Br)c1,1,-3,-2,14,.,20,.
Cc1cc(C)c(C(=O)COC(=O)C2CCN(c3ccc(C(F)(F)F)cn3)CC2)c(C)c1,8.6*,11,25,21,.,-1,0
O=C(CCl)NN1C(=O)NC(c2ccccc2)(c2ccccc2)C1=O,12*,1,-17,10,16,20,1
O=C1C2C3C=CC(C3)C2C(=O)N1c1nccs1 (configuration not stated),9.4*,2,5,6,26,-4,1
CN(CCn1ccnc1)C(=O)CC1C(=O)NCCN1Cc1ccccc1C(F)(F)F (configuration not stated),-2,3,3,-1,0,10,.
CCOC(=O)c1[nH]c2ccc(OC)cc2c1NC(C)=O,-2,5,0,11,20,-3,.
NC(=O)CSc1nnc(-c2ccc3c(c2)OCO3)o1,5.5*,5,14,16,5,7,1
COc1ccc(CC(=O)NNC(=O)c2cc(C)[nH]n2)cc1,2,-5,2,4,7,10,.
Cc1c(C(=O)Nc2ccc(C(=O)Nc3ccccc3)cc2)cccc1[N+](=O)[O-],-3,6,-15,-2,3,1,.
COc1ccc(/C=N/NC(=O)C2c3ccccc3-c3ccccc32)cc1,27*,12,20,30,34,21,0
COc1ccc(N(CC(=O)NCCSCc2ccco2)S(=O)(=O)c2ccc(C)cc2)cc1,3,9,24,18,15,15,.
COc1cc2c(cc1NC(=O)COc1ccccc1OC)oc1ccccc12,0,-10,19,-8,18,2,.
COc1cc(CC(=O)OCC(=O)Nc2ccc3c(c2)OCCO3)cc(OC)c1OC,-4,6,18,-2,28,9,.
N#Cc1ccc(COC(=O)C2CC(=O)N(CCc3ccccc3)C2)cc1 (configuration not stated),3,16,32,30,.,-14,.
CC(c1ccccc1)N1CC(C(=O)N2CCN(Cc3ccc(C#N)cc3)CC2)CC1=O (configuration not stated),-2,3,7,12,.,-6,.
O=C(CSc1n[nH]c(=O)[nH]c1=O)Nc1c(Cl)cc(Cl)cc1Cl,13*,5,5,19,.,2,-1
COc1ccccc1CNC(=O)c1ccc(CS(=O)(=O)c2ccccc2OC)o1,-1,-30,16,0,6,-5,.
O=C(Nc1ccccc1)c1cccc(=O)o1,-3,-6,6,2,6,10,.
